Results: PubChem BioAssay
Several values for one entry are separate records, joined by “and”; a condition that tells them apart may be missing. Equal entries are not always repeated. Activity calls are given as the source filed them. Cut-off read from the data, not from the text of the source, unless noted: active = inhibition above about 80%; inactive = the rest.

What was measured:
[1] = viability loss with induced miR-34 in A549 – imaging, A549 dox-inducible miR-34, nuclei and caspase counts, primary screen (AID 1347080;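 active = compounds whose cell count with miR-34 switched on is under 0.7 times the count with it off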); conditions: A549 miR-34 inducible, Hoechst nuclei count, 48 h
[2] = MELAS cybrid and Rieske KO viability enhancers – cell-based, MELAS cybrids, Rieske KO mouse fibroblasts, CellTiter-Glo, primary screen (AID 1508586;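 active = mean z-score across replicates of 1.96 or higher in either the MELAS or the Rieske mutant cell line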;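 note: z relative to plate mean and SD of compound and empty wells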); conditions: low glucose
[3] = galactose survival enhancers in mitochondrial complex I cybrids – cell-based, galactose medium, ATP luminescence, primary screen (AID 1645843;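 active = z-score of at least 1.8 in each of two replicates, scored against plate mean and spread of sample wells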;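 note: positive z means more ATP and so rescue of galactose-driven cybrid death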); conditions: complex I mutant cybrid cells, 72 h, stronger effect = higher value
[4] = growth inhibition, single agent or in combination, cell-based, chromothripsis tumors, cisplatin or BGB combos (AID 1671449); conditions: LFS_MB_P medulloblastoma cells;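 note: cells exposed for 96 hours; 0% = vehicle DMSO and 100% = killing by high DMSO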
[5] = growth inhibition, single agent and combos, cell-based, chromothripsis tumors, cisplatin or BGB combos (AID 1671450); conditions: HDN33 neuroblastoma cells, stronger effect = higher value;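 note: cells exposed to compound for four days; 0% = vehicle DMSO and 100% = cell killing by high DMSO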
[6] = growth inhibition, single agents and combos, ICB984, cell-based, cisplatin or BGB combos, synergistic combos for chromothripsis tumors (AID 1671451; call rule not given here;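 note: cells exposed for 96 hours before readout; 0% = vehicle DMSO and 100% = killing by high DMSO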); conditions: ICB984 medulloblastoma cells, drug combinations, stronger effect = higher value
[7] = growth inhibition, single agents and combos, LFS_MB_1R, cell-based, cisplatin or BGB combos, synergistic combos for chromothripsis tumors (AID 1671452); conditions: LFS_MB_1R medulloblastoma cells, stronger effect = higher value;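 note: cells exposed for 96 hours before readout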
[8] = growth inhibition, single agents and combos, HTB85, cell-based, BGB or cisplatin IC20 combos, synergistic combos for chromothripsis tumors (AID 1671453); conditions: HTB85 osteosarcoma cells, drug combinations, stronger effect = higher value;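 note: cells exposed for 96 hours before readout; 0% = vehicle DMSO and 100% = high DMSO killing control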
[9] = growth inhibition, single agents and combos, CRL2098, cell-based, BGB or cisplatin IC20 combos, synergistic combos for chromothripsis tumors (AID 1671454); conditions: CRL2098 osteosarcoma cells, drug combinations, stronger effect = higher value;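 note: cells exposed for 96 h before readout; 0% = vehicle DMSO and 100% = killing by high DMSO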
[10] = growth inhibition, single agents and combos, HD-MB03, cell-based, BGB or cisplatin IC20 combos, synergistic combos for chromothripsis tumors (AID 1671455; in the data active = inhibition above about 83%;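 note: 0% = vehicle DMSO and 100% = high DMSO as cytotoxic control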); conditions: HD-MB03 medulloblastoma cells, stronger effect = higher value
[11] = growth inhibition, single agents and combos, UWB1.289, cell-based, BGB or cisplatin combos, synergistic combos for chromothripsis tumors (AID 1671456); conditions: UWB1.289 ovarian carcinoma cells, stronger effect = higher value;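 note: cells exposed to compound for four days; 0% = vehicle DMSO and 100% = killing by high DMSO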
[12] = growth inhibition, single agents and combos, LFS_MB_2R, cell-based, cisplatin combos, synergistic combos for chromothripsis tumors (AID 1671457); conditions: LFS_MB_2R medulloblastoma cells, stronger effect = higher value;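 note: cells exposed to compound for four days before readout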
[13] = growth inhibition, MDA-MB-436, cell-based, BGB or cisplatin combos, synergistic combos for chromothripsis tumors (AID 1671458; call rule not given here;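 note: cells exposed for 96 hours; 0% = vehicle DMSO and 100% = killing by high DMSO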); conditions: MDA-MB-436 breast carcinoma growth inhibition, drug combinations, stronger effect = higher value
[14] = UWB1.289_BRCA1 ovarian cancer growth, cell-based, BGB or cisplatin combinations (AID 1671459); conditions: UWB1.289 BRCA1 ovarian carcinoma, drug combinations, stronger effect = higher value
[15] = drug combination toxicity in non-malignant astrocytes – cell-based, BGB or cisplatin IC20 combos, cytotoxicity control for chromothriptic childhood tumor combination screen (AID 1671460); conditions: Human astrocytes, viability inhibition, drug combinations, at 0.5 µM, stronger effect = higher value;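 note: cells exposed to compounds for 96 hours before viability readout; 0% = vehicle and 100% = killing control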
[16] = BT084 cell growth, single and combined drugs, ICGC_MB145, cisplatin and BGB IC40 combos (AID 1671461); conditions: BT084 medulloblastoma cells, drug combinations, stronger effect = higher value;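 note: cells exposed to drugs for 96 hours; 0% = vehicle DMSO and 100% = high DMSO full killing control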
[17] = RCMB18 cell growth, single agent and combined, cisplatin and BGB IC40 combos (AID 1671462); conditions: RCMB18 medulloblastoma cells, stronger effect = higher value;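 note: cells exposed to compound for four days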
[18] = CRL1545 cell growth, single agent and combined, cisplatin and BGB IC20 combos (AID 1671464); conditions: CRL1545 osteosarcoma cells, stronger effect = higher value;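 note: cells exposed to compound for 96 hours before readout; 0% = vehicle DMSO and 100% = high DMSO killing control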
[19] = stronger effect = lower value, cell number ratio, induced over uninduced
[20] = measured here: relative caspase fold change +Dox/-Dox
[21] = measured here: total cells with miR-34 induction, stronger effect = lower value
[22] = measured here: total cells without miR-34 induction
[23] = MELAS cybrid survival, CellTiter-Glo 48 h, stronger effect = higher value
[24] = Rieske KO mouse fibroblast survival, CellTiter-Glo 72 h
[25] = measured here: combination with BGB IC40, at 0.05 µM
[26] = measured here: with BGB IC20 combination, at 0.5 µM
[27] = measured here: with cisplatin IC20 combination, at 0.5 µM
[28] = measured here: combination with cisplatin, at 0.5 µM
[29] = measured here: combination with cisplatin, at 5 µM

Question: Which fold change [1, 19] does the source give for `O=C1CN(c2ncnc3sccc23)CCN1Cc1cccc(F)c1` here?
Answer: 0.826 (inactive)

Question: And the fold change [1, 20]?
Answer: 1.63

Question: And the cell count [1, 21]?
Answer: 4730

Question: And the cell count [1, 22]?
Answer: 5730

Question: What about the z-score [2, 23] of the same molecule?
Answer: -0.104 (inactive)

Question: What about the z-score [2, 24] of the same molecule?
Answer: 0.0557

Question: And the z-score [3]?
Answer: 3.78 (active)

Question: Which fold change [1, 19] does the source give for `c1ccc(-c2noc(-c3cccc4cccnc34)n2)nc1` here?
Answer: 0.892 (inactive)

Question: What about the fold change [1, 20] of the same molecule?
Answer: 1.13

Question: And the cell count [1, 21]?
Answer: 7790

Question: And the cell count [1, 22]?
Answer: 8740

Question: What about the z-score [2, 23] of the same molecule?
Answer: -0.283 (inactive)

Question: What about the z-score [2, 24] of the same molecule?
Answer: 1.05

Question: And the z-score [3]?
Answer: 0.93 (inactive)

Question: Which results are given for `Nc1nc(Cl)nc2c1ncn2C1CC(O)C(CO)O1` (centres undefined)?
Answer: fold change [1, 19]: 0.657 (active) and 0.485 (active); fold change [1, 20]: 3.27 and 5.56; cell count [1, 21]: 1440 and 1620; cell count [1, 22]: 2200 and 3330; z-score [2, 23]: 0.255 (inactive); z-score [2, 24]: 0.0981; z-score [3]: -1.71 (inactive); inhibition ([4]; at 0.5 µM, stronger effect = higher value): -16% (inactive) and 3.33% (inactive); inhibition ([4]; measured here: combination with BGB IC20, at 0.005 µM): -14.4% and 7.64%; inhibition ([4]; measured here: combination with BGB IC40, at 0.005 µM): -28.7% and 21.8%; inhibition [4, 25]: -54.9% and 15%; inhibition ([4]; measured here: combination with cisplatin, at 0.5 µM, stronger effect = higher value): -23.7% and 50.7%; inhibition ([4]; measured here: combination with cisplatin, at 5 µM, stronger effect = higher value): 76.7% and 86.2%; inhibition ([5]; BGB combo, at 5 µM): 83.3% and 87.6%; inhibition ([5]; at 0.5 µM): 6.11% (inactive) and 14.7% (inactive); inhibition ([5]; cisplatin combo, at 5 µM): 79% and 81.5%; inhibition [5, 26]: 10.3% and 9.34%; inhibition [5, 27]: -1.24% and 16.1%; inhibition ([5]; single agent, at 5 µM): 84.5% and 87.2%; inhibition ([6]; BGB IC20 combo, at 0.005 µM): -1.92% and -30.4%; inhibition ([6]; BGB IC40 combo, at 0.005 µM): -14.5% and -25.7%; inhibition ([6]; BGB IC40 combo, at 0.05 µM): -14.6% and -11.7%; inhibition ([6]; at 0.5 µM): -34.2% (inactive) and -10.6% (inactive); inhibition ([6]; cisplatin combo, at 0.05 µM): -18.7% and -11.7%; inhibition ([6]; cisplatin combo, at 0.5 µM): -35.7% and -23.4%; inhibition ([6]; cisplatin combo, at 5 µM): -35.2% and -39.5%; inhibition ([6]; measured here: 5 uM single agent, at 5 µM): -14.9% and -11.7%; inhibition ([7]; at 0.5 µM): -20.9% (inactive) and -13% (inactive); inhibition [7, 25]: -46.2% and -32.5%; inhibition [7, 28]: 26.2% and 30.5%; inhibition [7, 29]: 52% and 76.7%; inhibition ([8]; at 0.5 µM): 22.5% (inactive) and 18.5% (inactive); inhibition ([8]; measured here: with BGB IC20, at 0.5 µM): 21.3% and 13.2%; inhibition ([8]; measured here: with BGB IC20, at 5 µM): 92.2% and 94.6%; inhibition ([8]; measured here: with cisplatin IC20, at 0.5 µM): 10.1% and 11.2%; inhibition ([8]; measured here: with cisplatin IC20, at 5 µM): 90.5% and 90%; inhibition ([8]; single agent, at 5 µM): 94.7% and 91.5%; inhibition ([9]; at 0.5 µM): -92.1% (inactive) and -37.1% (inactive); inhibition ([9]; measured here: combination with BGB at IC20, at 0.5 µM): -60.9% and -36.5%; inhibition ([9]; measured here: combination with cisplatin at IC20, at 0.5 µM): -146% and -71.4%; inhibition ([10]; at 0.5 µM): 93.4% (active) and 93.2% (active); inhibition ([10]; measured here: combo with BGB at IC20, at 0.5 µM): 87.7% and 88.9%; inhibition ([10]; measured here: combo with cisplatin at IC20, at 0.5 µM): 96.3% and 94.8%; inhibition ([11]; at 0.5 µM): 12.5% (inactive) and 14.8% (inactive); inhibition ([11]; measured here: inhibition with BGB combination, at 0.05 µM): -7.25% and -6.1%; inhibition ([11]; measured here: inhibition with cisplatin combination, at 0.05 µM): -13.8% and -6.66%; inhibition ([12]; at 0.5 µM): -3.57% (inactive) and 10.2% (inactive); inhibition [12, 28]: 24.5% and 43.1%; inhibition [12, 29]: 61.9% and 69.5%; inhibition ([13]; at 0.5 µM): 3.02% (inactive) and 2.95% (inactive); inhibition ([13]; measured here: BGB combination, at 0.5 µM): -5.54% and -2.62%; inhibition ([13]; measured here: BGB combination, at 5 µM): 46.1% and 53.6%; inhibition ([13]; measured here: cisplatin combination, at 0.5 µM): -4.37% and -12.8%; inhibition ([13]; measured here: cisplatin combination, at 5 µM): 61.1% and 70%; inhibition ([14]; BGB combination, concentration series, at 5 µM): 43.2% and 57.7%; inhibition ([14]; at 0.5 µM): 20.9% (inactive) and 19.3% (inactive); inhibition ([14]; cisplatin combination, concentration series, at 5 µM): 48.4% and 63.7%; inhibition [15]: 58.1% (inactive) and 38.4% (inactive); inhibition ([15]; measured here: combo with BGB IC20): 62.6% and 39.2%; inhibition ([15]; measured here: combo with cisplatin IC20): 42.6% and 31.2%; inhibition ([16]; at 0.5 µM): -0.858% (inactive) and 10.4% (inactive); inhibition ([16]; cisplatin combination, at 0.5 µM): 37.2% and 42%; inhibition ([16]; cisplatin combination, at 5 µM): 65.8% and 54%; inhibition ([16]; measured here: BGB IC40 combination 0.05 uM, at 0.05 µM): -30.7% and 12.8%; inhibition ([16]; single agent, at 5 µM): 1.68% and 7.77%; inhibition ([17]; at 0.5 µM): 19.1% (inactive) and 26.3% (inactive); inhibition ([17]; cisplatin combo, at 5 µM): 83.6% and 81.2%; inhibition ([17]; measured here: BGB IC40 combination, at 0.05 µM): -5.46% and 2.56%; inhibition [17, 28]: 70.6% and 65.1%; inhibition ([17]; single agent, at 5 µM): 27.8% and 40.5%; inhibition ([18]; at 0.5 µM): -27.8% (inactive) and -35.8% (inactive); inhibition [18, 26]: -14.9% and -11.9%; inhibition [18, 27]: -36.5% and -47.7%; inhibition ([18]; single agent, at 0.05 µM): -95.3% and 17.3%; inhibition ([18]; single agent, at 5 µM): 75.8% and 80.1%
